Results: PubChem BioAssay (Tox21)
Results filed as inconclusive are left out. Active and inactive are the calls of the source. Calls come from the whole dose curve.

Tests used:
[1] = biological target: Acetylcholinesterase (Homo sapiens) (UniProt P22303); assay: Acetylcholinesterase (AChE) small molecule antagonists: colormetric cell-based qHTS assay (AID 1347395); note: nearly all actives have a fitted effect of over 30% in size; note: potency is the fitted concentration of half-maximal effect
Method in brief: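 SH-SY5Y cells, plated overnight at 37 C, were exposed to compounds for 30 min at 37 C and 5% CO2. Acetylthiocholine plus DTNB was then added, and thiocholine from endogenous AChE was quantified colorimetrically after 90 min at 37 C.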

[2] = biological target: Acetylcholinesterase (Homo sapiens) (UniProt P22303); assay: Acetylcholinesterase (AChE) small molecule antagonists: enzyme-based qHTS assay (AID 1347397); details: Potency: AChE enzyme activity inhibition; outcome: AChE enzyme activity inhibition; note: nearly all actives have a fitted effect of over 55% in size; note: potency is the fitted concentration of half-maximal effect
Method in brief: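 rhAChE 50 mU/mL (dispensed) + cpd or DMSO, 30 min RT; add DTNB/acetylthiocholine cocktail, 10 min RT; colorimetric thiocholine readout. qHTS, 1536-well format.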

[3] = biological target: Acetylcholinesterase (Homo sapiens) (UniProt P22303); assay: Acetylcholinesterase (AChE) small molecule antagonists: fluorescence cell-based qHTS assay (AID 1347398); details: Potency: AChE activity; outcome: AChE activity; note: nearly all actives have a fitted effect of over 50% in size; note: potency is the fitted concentration of half-maximal effect
Method in brief: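 Read-out is Thiolite Green fluorescence at Ex/Em = 490/520 nm, formed by reaction with thiocholine released when cellular AChE in SH-SY5Y cells hydrolyzes acetylthiocholine. Compounds were preincubated 30 min at 37 C before substrate.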

[4] = biological target: Acetylcholinesterase (Homo sapiens) (UniProt P22303); assay: Acetylcholinesterase (AChE) small molecule antagonists: enzyme-based qHTS assay with human liver microsomes (AID 1347399); details: Potency: qHTS inhibition; outcome: qHTS inhibition; note: nearly all actives have a fitted effect of over 60% in size
Method in brief: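 Recombinant human AChE (50 mU/mL in the enzyme mix) and human liver microsomes (0.25 mg/mL final) were preincubated with compound and NADPH (0.25 mg/mL final) for 30 min at 37 C. Acetylthiocholine/DTNB was then added; thiocholine was read colorimetrically after 10 min at room temperature.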

Measured: Potency

Sequence of Acetylcholinesterase (Homo sapiens) (P22303 whole entry, looked up): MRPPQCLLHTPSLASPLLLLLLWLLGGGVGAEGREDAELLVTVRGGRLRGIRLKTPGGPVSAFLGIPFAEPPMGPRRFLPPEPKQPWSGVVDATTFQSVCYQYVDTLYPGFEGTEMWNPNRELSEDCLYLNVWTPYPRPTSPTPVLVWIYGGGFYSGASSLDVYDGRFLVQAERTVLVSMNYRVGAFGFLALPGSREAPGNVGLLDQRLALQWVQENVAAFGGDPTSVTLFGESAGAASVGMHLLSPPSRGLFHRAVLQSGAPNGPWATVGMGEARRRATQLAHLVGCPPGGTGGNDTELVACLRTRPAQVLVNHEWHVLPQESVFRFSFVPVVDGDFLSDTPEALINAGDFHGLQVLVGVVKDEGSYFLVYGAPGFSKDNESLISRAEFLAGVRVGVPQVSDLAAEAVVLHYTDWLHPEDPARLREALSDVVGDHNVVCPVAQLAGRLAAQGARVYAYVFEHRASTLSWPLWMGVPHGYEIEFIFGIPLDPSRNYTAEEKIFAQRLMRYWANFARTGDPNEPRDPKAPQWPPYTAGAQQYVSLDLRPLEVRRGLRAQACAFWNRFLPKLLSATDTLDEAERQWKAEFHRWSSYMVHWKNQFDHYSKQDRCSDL

CN(C)C=O
inactive: all assays above

CC1(C)C(O)C(C)(C)C1O (stereo not given)
inactive: all assays above

COc1cc(CCC(C)=O)ccc1O
inactive: all assays above

O=C(c1ccc(O)cc1)c1ccc(Cl)cc1
inactive: all assays above

CCCCCCCCCCO
inactive: all assays above

CCCCCCO
inactive: all assays above

Cc1ccc(S(N)(=O)=O)cc1
inactive: all assays above

CCCc1nn(C)c2c(=O)[nH]c(-c3cc(S(=O)(=O)N4CCN(C)CC4)ccc3OCC)nc12
inactive: all assays above

CC(=O)Oc1ccc(C(=C2CCCCC2)c2ccc(OC(C)=O)cc2)cc1
inactive: all assays above

COC(=O)[C@@H]1CC2=CC(=O)CC[C@]2(C)[C@@]23O[C@@H]2C[C@@]2(C)[C@@H](CC[C@@]24CCC(=O)O4)[C@H]13
inactive: all assays above

O=C(O)c1ccccc1S
inactive: all assays above

O=c1cc(O)c(Cl)c[nH]1
inactive: all assays above

Cc1cnc(NC(=O)C2=C(O)c3ccccc3S(=O)(=O)N2C)s1
inactive: all assays above

CCCCCCCCCCCCCCCC(=O)OC(C)C
inactive: all assays above

COc1cc(C(=O)NS(=O)(=O)c2ccccc2C)ccc1Cc1cn(C)c2ccc(NC(=O)OC3CCCC3)cc12
inactive: all assays above

C[Si](C)(C)O[Si](O)(O)O
inactive: all assays above

c1ccc2[nH]c(-c3cscn3)nc2c1
inactive: all assays above

CCCCCC(=O)OCCc1ccccc1
inactive: all assays above

O=C1O[C@H]([C@H](O)CO)C(O)=C1O
inactive: all assays above

NS(=O)(=O)c1ccccc1OC(F)(F)F
inactive: all assays above

Nc1ccc(S(=O)(=O)Nc2cnc3ccccc3n2)cc1
inactive: all assays above

Cc1cc(C)nc(NS(=O)(=O)c2ccc(N)cc2)n1
inactive: all assays above

c1cc(CN2CCCCC2)cc(OCCCNc2nc3ccccc3s2)c1
active: [1] 15.5 µM | [2] 27.5 µM | [3] 13.8 µM
inactive: [4]

CC/C(=C\C(=N/O)C(N)=O)C(C)[N+](=O)[O-] (stereo not given)
inactive: all assays above

C/C=C(\C)C(C)=O
inactive: all assays above

CCC(C)C=O (stereo not given)
inactive: all assays above

OCCc1ccccn1
inactive: all assays above

C/C=C(C)/C=C/C=C(C)C
inactive: all assays above

C=C(C)C(=O)OCCCCCCCC(C)C
inactive: all assays above

CN(C)CCC=C1c2ccccc2CCc2ccccc21
inactive: all assays above

CC(c1cc2ccccc2s1)N(O)C(N)=O (stereo not given)
inactive: all assays above

CC(C(=O)O)c1ccc(-c2ccccc2)c(F)c1 (stereo not given)
inactive: all assays above

Clc1ccc(Sc2cc(Cl)c(Cl)cc2Cl)cc1
inactive: all assays above

C[C@H](NC(CCc1ccccc1)C(=O)O)C(=O)N1CCC[C@H]1C(=O)O (stereo not given in full)
inactive: all assays above

CCC(=O)O
inactive: all assays above

CC(C)CCCCCCOC(=O)C1CCCCC1C(=O)OCCCCCCC(C)C (stereo not given)
inactive: all assays above

CCCCCC/C(C=O)=C\c1ccccc1
inactive: all assays above

NCCNCCO
inactive: all assays above

CN(C)CCOC(c1ccccc1)c1ccc(Br)cc1 (stereo not given)
inactive: all assays above

COc1ccc(COC(C)=O)cc1
inactive: all assays above

CCCCC(CC)CO (stereo not given)
inactive: all assays above

CCCCOC(=O)CO
inactive: all assays above

c1ccc(SSc2ccccc2)cc1
inactive: all assays above

C[N+]1(C)CCC(=C(c2ccccc2)c2ccccc2)CC1
inactive: all assays above

SCCOCCOCCS
inactive: all assays above

CC(=O)C(C)C
inactive: all assays above

CC(C)(N=C=O)c1cccc(C(C)(C)N=C=O)c1
inactive: all assays above

CC(C)OC(=O)COc1ccc(Cl)cc1Cl
inactive: all assays above

NNc1nc(-c2ccccc2)cs1
inactive: all assays above

CC(C)(Oc1ccc(Cl)cc1)C(=O)O
inactive: all assays above

Nc1c(Cl)cc(Cl)cc1[N+](=O)[O-]
inactive: all assays above

CC(=O)OC/C=C(\C)CC/C=C(\C)CCC=C(C)C
inactive: all assays above

CCOC(=O)C1=C(C)NC(C)=C(C(=O)OC)C1c1cccc(Cl)c1Cl (stereo not given)
inactive: all assays above

O=C(Cl)c1ccc([N+](=O)[O-])cc1
inactive: all assays above

COC(=O)c1ccc(C=O)cc1
inactive: all assays above

C=C1C2CCC(C2)C1(C)C (stereo not given)
inactive: all assays above

Cc1ncc([N+](=O)[O-])n1CCO
inactive: all assays above

CC(=O)OCC(=O)[C@H]1CC[C@H]2[C@@H]3CCC4=CC(=O)CC[C@]4(C)[C@H]3CC[C@]12C
inactive: all assays above

C=C1CC[C@H](O)C/C1=C\C=C1/CCC[C@]2(C)[C@@H]([C@H](C)CCCC(C)C)CC[C@@H]12
inactive: all assays above

Nc1ccc(S(=O)(=O)NCc2ccccc2)cc1
inactive: all assays above
